The text below walks through data of PubChem BioAssay (EPA / NIEHS).

Results filed as inconclusive are left out. Active and inactive are the calls of the source. The calls were made as follows: active = hit-call score of the fitted dose curve at least 0.9, where 1 is the maximum; inconclusive = response in the unintended direction; inactive = score below 0.9.

Chain of Retinoic acid receptor RXR-alpha (Homo sapiens) (P19793 whole entry, looked up, the tested form may be a part): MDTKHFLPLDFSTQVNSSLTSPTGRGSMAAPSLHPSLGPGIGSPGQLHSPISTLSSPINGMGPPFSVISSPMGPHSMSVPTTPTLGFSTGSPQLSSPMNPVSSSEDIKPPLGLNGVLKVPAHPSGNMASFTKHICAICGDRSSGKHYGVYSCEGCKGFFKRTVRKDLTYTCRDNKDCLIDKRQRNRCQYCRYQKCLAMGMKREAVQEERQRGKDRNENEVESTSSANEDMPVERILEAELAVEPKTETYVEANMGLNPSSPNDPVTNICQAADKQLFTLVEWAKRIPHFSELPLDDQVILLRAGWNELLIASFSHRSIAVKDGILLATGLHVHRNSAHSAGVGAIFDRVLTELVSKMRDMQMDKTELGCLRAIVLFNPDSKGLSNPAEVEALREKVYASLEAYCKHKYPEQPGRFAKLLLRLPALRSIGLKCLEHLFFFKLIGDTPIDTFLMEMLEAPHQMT
Chain of Bile acid receptor (Homo sapiens) (Q96RI1 whole entry, looked up, the tested form may be a part): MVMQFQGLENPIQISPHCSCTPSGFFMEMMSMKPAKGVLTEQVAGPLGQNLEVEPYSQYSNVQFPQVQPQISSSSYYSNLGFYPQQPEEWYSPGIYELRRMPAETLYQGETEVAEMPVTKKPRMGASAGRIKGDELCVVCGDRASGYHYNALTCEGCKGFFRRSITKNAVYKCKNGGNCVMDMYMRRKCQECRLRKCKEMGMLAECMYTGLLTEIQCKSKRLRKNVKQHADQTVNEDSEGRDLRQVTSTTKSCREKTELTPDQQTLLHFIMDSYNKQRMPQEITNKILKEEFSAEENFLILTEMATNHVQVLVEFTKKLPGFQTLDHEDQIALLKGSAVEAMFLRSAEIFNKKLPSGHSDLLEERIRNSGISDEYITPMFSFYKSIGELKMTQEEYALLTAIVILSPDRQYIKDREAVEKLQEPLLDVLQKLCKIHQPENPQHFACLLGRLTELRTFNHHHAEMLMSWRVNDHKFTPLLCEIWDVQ

In one experiment the target is Bile acid receptor (Homo sapiens) (UniProt Q96RI1). Kind of experiment: OT_FXR_FXRSRC1_0480: Odyssey Thera (OT) 8-hour HEK293T Protein-Complementation Assay for Farnesoid X receptor/SRC-1 Co-activator (AID 2283383). The essentials:
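Human kidney HEK293T cells carried FXR/SRC-1 fragment-complementation constructs. Compounds were added and incubated 8 h. Reporter reassembly upon receptor–co-activator interaction was then quantified by fluorescence, with curves fitted in the positive direction relative to DMSO.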
As to `CC/C=C\C/C=C\C/C=C\CCCCCCCC(=O)O`, the molecule was classed as inactive.

Consider `CCCCCCCCO[C@@H]1O[C@H](CO)[C@@H](O)[C@H](O)[C@H]1O`, for which the result was inactive.

On to `CC(C)c1ccc2c(C(C)C)cc(C(C)C)c(S(=O)(=O)O)c2c1`, for which the molecule was called inactive.

A word on the AC50: it is the concentration at which the activity in the assay is half-maximal. Turning to `CCN(CCC#N)c1ccc(N=Nc2c(Cl)cc([N+](=O)[O-])cc2Cl)cc1`, the AC50 was 29 µM (active).

For `O=C(C(Cl)Cl)N1CCOC12CCCCC2`, the outcome was inactive.

Consider `CCCCCCCC/C=C\CCCCCCCC(=O)O`, for which the molecule was called inactive.

The target in the next experiment is Retinoic acid receptor RXR-alpha (Homo sapiens) (UniProt P19793). Put plainly: OT_NURR1_NURR1RXRa_0480: Odyssey Thera (OT) 8-hour HEK293T Protein Complementation Assay for Nurr1/retinoid X receptor (RXR) (AID 2283385). The essentials:
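8 h compound exposure, HEK293T; Nurr1/RXRα fragment complementation; fluorescence intensity; positive fitting direction vs DMSO baseline.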
Consider `CC/C=C\C/C=C\C/C=C\CCCCCCCC(=O)O`, for which the molecule was classed as inactive.

Take `CCCCC(CC)CCC(CC(C)C)OS(=O)(=O)O` (configuration not stated): the result was inactive.

Take `CCCCC/C=C\CCC=O`: the call was inactive.

On to `CC(=O)OC(C)C`, for which the molecule was classed as inactive.

Turning to `CC(C)C1=CC2=CC[C@@H]3[C@](C)(CCC[C@@]3(C)C(=O)O)[C@H]2CC1`, the call was inactive.

Consider `CC(C)c1ccc2c(C(C)C)cc(C(C)C)c(S(=O)(=O)O)c2c1`, for which the molecule was classed as inactive.

As to `CCCCCCCC/C=C\CCCCCCCC(=O)OCCO`, the concentration at half-maximal activity (AC50) is 38.4 µM (active).

As to `CCCCC/C=C\C/C=C\CCCCCCCC(=O)OC`, the AC50 was 12 µM (active).

Consider `O=c1cc(-c2ccccc2)oc2ccccc12`, for which the result was inactive.

For `CCN(CCC#N)c1ccc(N=Nc2c(Cl)cc([N+](=O)[O-])cc2Cl)cc1`, the AC50 is 67.7 µM (active).

In the case of `Oc1ccc(Cl)cc1Cc1cc(Cl)ccc1O`, the AC50 was 11.7 µM (active).

Consider `CCCCCCCCCCCCCOP(=O)(O)O`, for which the call was inactive.

As to `O=S(=O)(O)c1ccccc1C=Cc1ccc(-c2ccc(C=Cc3ccccc3S(=O)(=O)O)cc2)cc1`, the molecule was called inactive.

For `O=C(C(Cl)Cl)N1CCOC12CCCCC2`, the outcome was inactive.

Take `CN(C)c1ccc(C(=N)c2ccc(N(C)C)cc2)cc1`: the concentration at half-maximal activity (AC50) is 27.7 µM (active).

In the case of `CCCCCCCCCCOS(=O)(=O)O`, the molecule was classed as inactive.

A further experiment shares this target. Put plainly: OT_NURR1_NURR1RXRa_1440: Odyssey Thera (OT) 24-hour HEK293T Protein Complementation Assay for Nurr1/retinoid X receptor (RXR) (AID 2283386). An outline of the steps:
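Interaction of Nurr1 with RXRα brings fused reporter fragments together in human HEK293T cells, restoring a functional reporter. Fluorescence intensity is measured 24 h after chemical treatment, and values are analysed in the positive direction against DMSO.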
On to `CCCCC(CC)CCC(CC(C)C)OS(=O)(=O)O` (configuration not stated), for which the molecule was classed as inactive.

For `CCCCC/C=C\CCC=O`, the molecule was called inactive.

In the case of `CC(C)C1=CC2=CC[C@@H]3[C@](C)(CCC[C@@]3(C)C(=O)O)[C@H]2CC1`, the molecule was called inactive.

Consider `CCCCCCCC/C=C\CCCCCCCC(=O)OCCO`, for which the AC50 was 38.7 µM (active).

`O=S1(=O)OC(c2ccc(O)cc2)(c2ccc(O)cc2)c2ccccc21`: the molecule was called inactive.

In the case of `CCCCC/C=C\C/C=C\CCCCCCCC(=O)OC`, the AC50 was 50 µM (active).

Take `O=c1cc(-c2ccccc2)oc2ccccc12`: the result was inactive.

`CCN(CCC#N)c1ccc(N=Nc2c(Cl)cc([N+](=O)[O-])cc2Cl)cc1`: the AC50 is 50 µM (active).

As for `Oc1ccc(Cl)cc1Cc1cc(Cl)ccc1O`, the AC50 was 11.2 µM (active).

Take `CCCCCCCCCCCCCOP(=O)(O)O`: the molecule was called inactive.

`O=S(=O)(O)c1ccccc1C=Cc1ccc(-c2ccc(C=Cc3ccccc3S(=O)(=O)O)cc2)cc1`: the AC50 is 66.8 µM (active).

For `O=C(C(Cl)Cl)N1CCOC12CCCCC2`, the molecule was called inactive.

Consider `CN(C)c1ccc(C(=N)c2ccc(N(C)C)cc2)cc1`, for which the AC50 is 26.7 µM (active).

The target of another experiment is Peroxisome proliferator-activated receptor gamma (Homo sapiens) (UniProt P37231). Kind of experiment: OT_PPARg_PPARgSRC1_0480: Odyssey Thera (OT) 8-hour Protein-Complementation Assay for Peroxisome Proliferator-activated Receptor Gamma / SRC-1 Co-activator (AID 2283387).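 Also: nuclear to cytoplasmic split Venus YFP fluorescence ratio reporting PPARg SRC-1 interaction.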 An outline of the steps: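 Split-YFP (IFP1/IFP2) PPARg/SRC-1 reporter, HEK293T, 37 °C, 5% CO2; 8 h compound; formaldehyde fix + Draq5; high-content imaging, N/C ratio, ≥350 cells/image, positive direction vs DMSO.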
Chain of Peroxisome proliferator-activated receptor gamma (Homo sapiens) (P37231 whole entry, looked up): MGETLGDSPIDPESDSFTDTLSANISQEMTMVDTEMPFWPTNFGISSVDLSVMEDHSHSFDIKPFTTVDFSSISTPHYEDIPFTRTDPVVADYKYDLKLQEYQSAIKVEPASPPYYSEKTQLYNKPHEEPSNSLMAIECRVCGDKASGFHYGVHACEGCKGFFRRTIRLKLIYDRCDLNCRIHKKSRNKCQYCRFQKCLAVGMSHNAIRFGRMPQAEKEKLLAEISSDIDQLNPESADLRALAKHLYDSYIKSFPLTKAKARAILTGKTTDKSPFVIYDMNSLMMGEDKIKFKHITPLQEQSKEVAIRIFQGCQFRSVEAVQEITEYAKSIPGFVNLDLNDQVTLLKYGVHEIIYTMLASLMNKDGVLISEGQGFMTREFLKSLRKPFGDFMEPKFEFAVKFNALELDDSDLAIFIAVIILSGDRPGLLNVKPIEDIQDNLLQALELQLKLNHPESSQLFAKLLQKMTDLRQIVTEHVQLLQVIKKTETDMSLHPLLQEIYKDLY
Consider `Cc1ccc(N/N=c2\c(=O)cc/c(=N/Nc3ccc(S(=O)(=O)O)cc3)c2=O)c(C)c1`, for which the call was inactive.

On to `CC/C=C\C/C=C\C/C=C\CCCCCCCC(=O)O`, for which the outcome was inactive.

As to `CCCCC(CC)CCC(CC(C)C)OS(=O)(=O)O` (configuration not stated), the call was inactive.

As to `CCCCCCCC[N+](C)(CCCCCCCC)CCCCCCCC`, the call was inactive.

For `CCCCCCCCO[C@@H]1O[C@H](CO)[C@@H](O)[C@H](O)[C@H]1O`, the molecule was classed as inactive.

On to `CCCCC/C=C\CCC=O`, for which the molecule was classed as inactive.

As to `COC(=O)c1c(C)cc(O)c(C)c1O`, the molecule was classed as inactive.

With `CC(=O)OC(C)C`, the outcome was inactive.

With `CC(C)C1=CC2=CC[C@@H]3[C@](C)(CCC[C@@]3(C)C(=O)O)[C@H]2CC1`, the result was inactive.

For `CC(C)c1ccc2c(C(C)C)cc(C(C)C)c(S(=O)(=O)O)c2c1`, the result was inactive.

In the case of `CCCCCCCC/C=C\CCCCCCCC(=O)OCCO`, the molecule was classed as inactive.

For the molecule `O=S1(=O)OC(c2ccc(O)cc2)(c2ccc(O)cc2)c2ccccc21`, the call was inactive.

As to `CCCCC/C=C\C/C=C\CCCCCCCC(=O)OC`, the outcome was inactive.

Turning to `O=c1cc(-c2ccccc2)oc2ccccc12`, the molecule was called inactive.

Consider `CCN(CCC#N)c1ccc(N=Nc2c(Cl)cc([N+](=O)[O-])cc2Cl)cc1`, for which the molecule was classed as inactive.

For the molecule `Oc1ccc(Cl)cc1Cc1cc(Cl)ccc1O`, the outcome was inactive.

As to `CCCCCCCCCCCCCOP(=O)(O)O`, the outcome was inactive.

For the molecule `O=S(=O)(O)c1ccccc1C=Cc1ccc(-c2ccc(C=Cc3ccccc3S(=O)(=O)O)cc2)cc1`, the molecule was called inactive.

Consider `O=C(C(Cl)Cl)N1CCOC12CCCCC2`, for which the result was inactive.

For `CN(C)c1ccc(C(=N)c2ccc(N(C)C)cc2)cc1`, the AC50 is 30.6 µM (active).

As to `CCCCCCCC/C=C\CCCCCCCC(=O)O`, the molecule was called inactive.

On to `CCCCCCCCCCOS(=O)(=O)O`, for which the result was inactive.

Turning to `CC1=NN(c2cc(S(=O)(=O)O)ccc2Cl)C(=O)C1N=Nc1ccccc1` (configuration not stated), the molecule was called inactive.

For the next experiment the target is unchanged. Kind of experiment: OT_PPARg_PPARgSRC1_1440: Odyssey Thera (OT) 24-hour Protein-Complementation Assay for Peroxisome Proliferator-activated Receptor Gamma/ SRC-1 Co-activator (AID 2283388).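 Also: nuclear to cytoplasmic ratio of reconstituted Venus YFP fluorescence in fixed imaged cells.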 The essentials: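 Readout: nuclear-to-cytoplasmic 488 nm fluorescence ratio, ≥350 cells per image, 8 images per well, after 24 h compound exposure of HEK293T expressing PPARg/SRC-1 split-YFP fusions. Activity fitted in positive direction against DMSO.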
With `Cc1ccc(N/N=c2\c(=O)cc/c(=N/Nc3ccc(S(=O)(=O)O)cc3)c2=O)c(C)c1`, the molecule was called inactive.

As for `CC/C=C\C/C=C\C/C=C\CCCCCCCC(=O)O`, the call was inactive.

Take `CCCCC(CC)CCC(CC(C)C)OS(=O)(=O)O` (configuration not stated): the call was inactive.

In the case of `CCCCCCCC[N+](C)(CCCCCCCC)CCCCCCCC`, the molecule was called inactive.

Take `CCCCCCCCO[C@@H]1O[C@H](CO)[C@@H](O)[C@H](O)[C@H]1O`: the outcome was inactive.

With `CCCCC/C=C\CCC=O`, the call was inactive.

Regarding `COC(=O)c1c(C)cc(O)c(C)c1O`, the molecule was called inactive.

Regarding `CC(=O)OC(C)C`, the molecule was classed as inactive.

As for `CC(C)C1=CC2=CC[C@@H]3[C@](C)(CCC[C@@]3(C)C(=O)O)[C@H]2CC1`, the molecule was called inactive.

For `CC(C)c1ccc2c(C(C)C)cc(C(C)C)c(S(=O)(=O)O)c2c1`, the outcome was inactive.

With `CCCCCCCC/C=C\CCCCCCCC(=O)OCCO`, the molecule was called inactive.

Turning to `O=S1(=O)OC(c2ccc(O)cc2)(c2ccc(O)cc2)c2ccccc21`, the molecule was classed as inactive.

Consider `CCCCC/C=C\C/C=C\CCCCCCCC(=O)OC`, for which the outcome was inactive.

Turning to `O=c1cc(-c2ccccc2)oc2ccccc12`, the result was inactive.

In the case of `CCN(CCC#N)c1ccc(N=Nc2c(Cl)cc([N+](=O)[O-])cc2Cl)cc1`, the result was inactive.

`Oc1ccc(Cl)cc1Cc1cc(Cl)ccc1O`: the outcome was inactive.

Turning to `CCCCCCCCCCCCCOP(=O)(O)O`, the result was inactive.

Turning to `O=S(=O)(O)c1ccccc1C=Cc1ccc(-c2ccc(C=Cc3ccccc3S(=O)(=O)O)cc2)cc1`, the molecule was classed as inactive.

With `O=C(C(Cl)Cl)N1CCOC12CCCCC2`, the result was inactive.

In the case of `CN(C)c1ccc(C(=N)c2ccc(N(C)C)cc2)cc1`, the AC50 is 28.7 µM (active).

Consider `CCCCCCCC/C=C\CCCCCCCC(=O)O`, for which the result was inactive.

Regarding `CCCCCCCCCCOS(=O)(=O)O`, the molecule was classed as inactive.

With `C1CN(SSN2CCOCC2)CCO1`, the result was inactive.

Consider `CC1=NN(c2cc(S(=O)(=O)O)ccc2Cl)C(=O)C1N=Nc1ccccc1` (configuration not stated), for which the result was inactive.
